For 92 compounds, max response results are on record in PubChem BioAssay AID2314 (National Center for Advancing Translational Sciences (NCATS), 2010).

Each structure is given as a SMILES string. Several values for one entry are separate records, joined by “and”; a condition that tells them apart may be missing. Equal entries are not always repeated. Screen size: about 300,000 compounds; about 37,000 (12%) were called active. For the sample, actives were picked, then their nearest neighbours and some compounds at random. A number with no mark means an inactive call. No stated cut-off is given here; in the data, active means max response mostly above about 13% (no sharp cut-off); inactive means mostly below about 14%.

The assay is described as follows: Cycloheximide Counterscreen for Small Molecule Inhibitors of Shiga Toxin. Further: read at 38.3 µM for the half of the compounds with a filed dose; 0% is about no effect. Conditions: cell reporter, cycloheximide protein synthesis inhibition counterscreen; active compounds read high.
On to `CCc1ccc(-c2cc(C(=O)NCc3ccco3)c3ccccc3n2)s1`, for which the max response is 14.1%.
Then `O=C(CSCC(=O)Nc1cccc([N+](=O)[O-])c1)Nc1ccccc1`, with 7.14%.
With `O=C(Nc1nc(-c2ccc3c(c2)OCO3)cs1)c1ccncc1`, the max response is 21% (active).
On to `CS(=O)(=O)N(Cc1ccccc1Cl)c1ccc(C(=O)NCc2cccnc2)cc1`, for which the max response was -1.15%.
Then `O=C(Nc1cccc(C(=O)N2CCCC2)c1)c1ccccc1`, with -1.45%.
As for `COC(C(=O)Nc1ccc(S(=O)(=O)Nc2ccc(C)c(C)c2)cc1)c1ccccc1` (configuration not stated), the max response was -1.18%.
`CCN1CCN(C(=O)CN(C)S(=O)(=O)c2ccc(OC)cc2)CC1`: the max response was 4.5%.
In the case of `O=c1[nH]c(SCc2ccccc2)nnc1-c1ccccc1`, the max response was 11% (active).
Turning to `COc1cccc(OCCOc2cccc(/C=N/n3cnnc3)c2)c1`, the max response was 42.6% (active).
To `Cc1ccc(C(=O)NCCNC(=O)c2ccccc2)cc1` belongs 2.82%.
With `Cc1ccc(OCc2n[nH]c(=S)n2-c2ccc(C)cc2)cc1`, the max response is -1.5%.
As to `COc1ccc(Cc2nc3ccc(C(=O)N4CCC(N(C)C)C4)cc3o2)cc1` (configuration not stated), the max response was 7.38%.
As for `Cc1cc(C)c(NC(=O)CSc2nc3ccncc3[nH]2)c(C)c1`, the max response was 8.2%.
`CCc1ccc(-c2cc3c(=O)n(CC(=O)NCCCN4CCN(Cc5ccccc5)CC4)nc(C)n3n2)cc1`: the max response is -1.84%.
On to `CCOC(=O)c1cc2cc3ccccc3cc2oc1=O`, for which the max response was 21.6% (active).
As to `CCc1nn(CCCC(=O)Nc2ccc(C)c(C)c2)c(=O)c2cc3occc3n12`, the max response was 0.415%.
To `COc1ccc(/C=C/C(=O)OCC(=O)Nc2cccc(Oc3ccccc3)c2)c(OC)c1` belongs -2%; to `CC(=O)c1c(C)[nH]c(C(=O)NCc2ccc(C)cc2)c1C`, 15.3%.
Then `O=C(Nc1cccc(F)c1)c1coc(=O)c(Br)c1`, with 22.1% (active).
Turning to `O=C(CSc1nnnn1C1CCCC1)Nc1ccc2c(c1)OCCO2`, the max response is 20.7% (active).
In the case of `Cc1c(CCOC(=O)CC23CC4CC(CC(C)(C4)C2)C3)sc[n+]1Cc1ccc([N+](=O)[O-])cc1`, the max response was -3.94%.
For `C=C1CCN(C(CC(C)C)C(=O)N2CCOCC2)S(=O)(=O)c2ccccc21` (configuration not stated), the max response was 4.95%.
Turning to `CCOC(=O)CCCN1CC(O)=C(c2nc3ccccc3s2)C1=N`, the max response was 6.59%.
Take `CC(C)c1ccc(NC(=S)NNc2ccc(Cl)c(C(=O)O)c2)cc1`: the max response was 38% (active).
`Cc1ccc(N=Cc2c(O)cc(C)oc2=O)c(C)c1`: the max response was -0.907%.
Consider `CC1CCCN(CC(=O)Nc2cc(Cl)ccc2Oc2ccccc2)C1` (configuration not stated), for which the max response was 8.16%.
To `Cc1c(CCO)c(=O)[nH]n1C(=O)c1c(F)cccc1F` belongs 17%.
In the case of `CCOC(=O)CN(C(=O)COc1nc(C)cc(C)c1C#N)c1ccc(Cl)cc1`, the max response was 1.33%.
Turning to `Cc1cccc(N(C(=O)Cn2nnc(-c3ccc(C)o3)n2)C(C(=O)NC2CCCC2)c2ccncc2)c1` (configuration not stated), the max response is 1.36%.
Then `COc1ccc(C2NC(=O)C(=O)/C2=C(\O)c2ccc(Cl)cc2)cc1OC` (configuration not stated), with -4.04%; and `CCC(C)N(C)C1CCN(C(=S)Nc2ccc(OC)cc2)CC1` (configuration not stated), with 2.11%; and `Cc1ccc(/C(N)=N/OC(=O)COc2ccc(Cl)c(C)c2)cc1`, with -3.46%.
On to `COc1ccc(NC(=O)CSc2nncc(=O)n2N)cc1OC`, for which the max response is -3.35%.
For `CN1CCN(Cc2c(C(=O)N3CCc4ccccc4C3)nc3ccc(Cl)cn23)CC1`, the max response was -1.69%.
On to `CC(C)n1c(CN2CCN(Cc3ccccc3)CC2)nc2ccccc21`, for which the max response is -2.09%.
In the case of `Cc1nn(-c2ccccc2)c(NC(=O)c2cccs2)c(-c2ccc(Cl)cc2)c1=O`, the max response is -4.56%.
Then `C=CCc1cccc(/C=N/NC(=O)COc2ccc(-n3cnnn3)cc2)c1O`, with 7.64%.
Turning to `COc1ccccc1Nc1nc(N)nc(CSC(=S)N2CCOCC2)n1`, the max response was 23.7% (active).
To `CCOC(=O)C1=C(c2ccccc2)NC(=O)NC1c1cc(OC)c(OC)cc1OC` (configuration not stated) belongs 1.07%; to `Cn1nccc1C(=O)NC1CCCc2c1cnn2-c1ccc(F)cc1F` (configuration not stated), -0.526%; to `O=C(c1ccc(-c2ccccc2)cc1)C1CCCN(C(=O)c2cncs2)C1` (configuration not stated), -0.779%.
To `Cc1ccccc1NC(=O)c1ccc(COc2ccc3c(C)cc(=O)oc3c2)cc1` belongs -0.998%.
Consider `CCN(CC)CCN1C(=O)C(=O)/C(=C(/O)c2ccccc2)C1c1ccccc1F` (configuration not stated), for which the max response is -1.86%.
`COc1ccc(C(CNC(=O)COc2ccc([N+](=O)[O-])cc2)N2CCCCC2)cc1` (configuration not stated): the max response was -2.15%.
To `COC(=O)C(C(=O)Nc1cccc(C)n1)C1CCCCCC1` (configuration not stated) belongs 0.569%; to `Cc1ccc(C)c(OCCC(=O)OCC(=O)N2CCN(c3ccccc3)CC2)c1`, -1.98%; to `CC(C)(C)c1cc(P(=O)(c2ccccc2)c2ccccc2)ccc1O`, 0.647%.
Then `COc1ccc(-c2n[nH]c(C)c2-c2ccccc2OC)c(O)c1`, with -4.33%; and `COc1ccc(C(=O)NC2CC2)cc1OC1CCN(Cc2ccc(SC)cc2)CC1`, with 10.6%.
Turning to `CCN1CCN(C(=O)c2cc3cc4ccc(OC)cc4nc3s2)CC1`, the max response was 15.1% (active).
Then `O=S(=O)(Nc1ccc2cn[nH]c2c1)c1ccccc1`, with 5.04%.
On to `COc1ccc(-c2nnc(SCC(=O)c3cccs3)o2)c(OC)c1`, for which the max response is 51.4% (active).
With `COc1ccc(COCC(O)CN2CCC(C(N)=O)CC2)cc1` (configuration not stated), the max response is -2.46%.
As for `COc1ccccc1C(=O)Nn1c(-c2cccs2)nc2ccccc2c1=O`, the max response is 2.63%.
On to `Cc1cnc(C(=O)N2CCCC(N3CCN(c4ccccc4F)CC3)C2)cn1` (configuration not stated), for which the max response is 7.17%.
Then `O=C1CCC(CCC(=O)N2CCCC(C(=O)c3ccc(Cl)cc3)C2)=NN1` (configuration not stated), with 8.2%; and `CCOc1ccc(NC(=O)Nc2cc(C)on2)cc1`, with 43.6% (active).
`Cc1cc(C)c2c(-c3ccc(F)cc3)c(C#N)c(=O)n(C)c2n1`: the max response was -4.22%.
Take `CC(=O)Oc1ccccc1C(=O)Nc1ncc([N+](=O)[O-])s1`: the max response was 29.9% (active).
As to `CC(C)(C)NC(=O)CN(Cc1cccs1)C(=O)CNS(=O)(=O)c1ccccc1`, the max response was 15.6% (active).
As to `CC(NC(=O)Cn1cc(C(F)(F)F)cc(Cl)c1=O)c1ccccc1` (configuration not stated), the max response was 11.8%.
Consider `COc1ccc(OCC(=O)N2CCOCC2)cc1`, for which the max response was 9.77%.
Regarding `Cc1n[nH]c(=S)n1/N=C/c1ccc(Br)o1`, the max response is -1.34%.
Then `COc1ccccc1N1CC(O)=C(c2nc3ccccc3s2)C1=N`, with 18.7% (active).
With `CCCCCCn1cc(C(=O)O)c(=O)c2cc(F)c(N3CCCCC3)cc21`, the max response was -0.584%.
For the compound `O=C(c1ccco1)N1CCN(Cc2cccc(C(F)(F)F)c2)CC1`, the max response is -3.76%.
Turning to `CC(=O)N1c2ccccc2N(Cc2ccc([N+](=O)[O-])cc2)C(=O)C1(C)C`, the max response is 10.6%.
As to `CC(C(=O)Nc1ccc(O)c(C(=O)O)c1)N1C(=O)/C(=C/c2cccs2)SC1=S` (configuration not stated), the max response is -1.39%.
To `Cc1cccnc1CC(C)NC(=O)c1cc(COc2cncc(Cl)c2)on1` (configuration not stated) belongs 32.7% (active); to `Cc1nnc(NC(=O)CCCOc2ccccc2)s1`, -3.73%.
As to `CC12CCC(C(=O)N(c3cccc(Cl)c3)C1=O)C2(C)C` (configuration not stated), the max response was -2.01%.
`CC1=C(C(=O)Nc2ccccc2)C(c2cccs2)C(C#N)=C(SCC#N)N1` (configuration not stated): the max response was -2.44%.
As to `Cc1ccc(S(=O)(=O)N(C)C)cc1NC(=O)c1n[nH]c(=O)c2ccccc12`, the max response is -4.46%.
With `COc1ccc(C)cc1-n1nnnc1SCC(=O)c1cc(C)n(Cc2ccco2)c1C`, the max response is 27.1%.
Consider `O=C(CCCN1C(=O)/C(=C/c2cccs2)SC1=S)Nc1ccc(O)cc1`, for which the max response was 8.82%.
To `O=C(CNC1CCCCC1)NCC1(c2ccccc2)CCCC1` belongs -3.76%.
Turning to `Cc1c(C(=O)N/N=C/c2ccccc2)[nH]c2c([N+](=O)[O-])cccc12`, the max response was 1.12%.
As for `c1ccc(Cc2cc[n+](Cc3ccccc3)cc2)cc1`, the max response was -3.55%.
For the compound `CCOc1ccc(N(CC(=O)NCC2CCCO2)S(=O)(=O)c2ccc(C)cc2)cc1` (configuration not stated), the max response was 0.744%.
For `CC(C)Sc1ncnc2c1cnn2-c1ccccc1`, the max response was 46.6% (active).
As for `O=C(CN1C(=O)NC(Cc2ccccc2)(Cc2ccccc2)C1=O)NCC1CCCCC1`, the max response was -2.12%.
Then `CCOC(=O)CSC1=N/C(=C/c2ccc(-n3cncn3)cc2)C(=O)N1C(C)=O`, with -4.18%; and `CC(C)Oc1ccccc1C(=O)NC(CO)C(=O)O` (configuration not stated), with 5.75%.
As to `COc1ccc(N(CC(=O)Nc2cc(OC)cc(OC)c2)S(=O)(=O)c2c(C)n[nH]c2C)cc1`, the max response was -1.21%.
For `CC(C)(C)c1ccc(C(=O)NCCC(=O)NCc2ccco2)cc1`, the max response is 6.14%.
Then `COc1cc(NS(=O)(=O)c2ccc3ccccc3c2)c2ncccc2c1`, with -1.06% and -1.79%; and `Cn1c(SCC(=O)N2CCOCC2)nnc1-c1ccc(NC(=O)c2ccccc2F)cc1`, with -4.11%; and `O=[N+]([O-])c1ccccc1N/N=C1\CCc2ccccc21`, with 22.3% (active).
Consider `Nc1nc(SCc2cccc(Br)c2)n[nH]1`, for which the max response was 0.308%.
With `CC(NS(=O)(=O)c1ccc(Br)cc1)C(=O)NCC1CCCO1` (configuration not stated), the max response was -1.6%.
On to `O=C(Nc1cccc(NC(=O)c2ccccc2[N+](=O)[O-])c1)c1ccccc1Cl`, for which the max response was -2.59%.
With `O=C(NC(=S)Nc1ccccc1N1CCCCC1)c1ccc(F)cc1`, the max response is 4.5%.
